Where “and” joins values, the source holds several entries; their conditions need not be identical. Identical values can stand only once. About 83,000 compounds went through this panel and 20% of them were active in at least one assay; those are over-represented in the sample as a whole.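 Note: values are percent growth. 100 is the growth of untreated cells, values between 100 and 0 indicate rising inhibition; between -100 and 0 indicates cell death.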 Values without a mark were called inactive. Rule for the calls: active = growth percent below 10; inactive = the rest.
These molecules were tested on MDA-MB-468 breast (assay: NCI-60 one-dose screen, 48 h (100 = growth as untreated, 0 = no growth, -100 = all killed)). Details: 10 µM unless noted.

| SMILES | growth |
| --- | --- |
| O=C(Nc1ccc(Cl)cc1)C1=NCCCCN1 | 111% |
| COc1cc2nc3c(=O)n(-c4ccc(C#N)cc4)cnn3c(=O)c2cc1OC | 97.4% |
| COc1ccc(/C=N/NC(=O)COCC(=O)N/N=C/c2ccc(OC)cc2)cc1 | 100% |
| N=C(N)N1CCc2ccccc2C1 | 41% and 107% |
